Most compounds without a hit are left out; they make up all but 4.1% or so of the library.
TIM10 inh: inhibits growth of TIM10 yeast strain; 330,000 tested, 1.4% active; inhibition, % at 10 µM; S. cerevisiae TIM10 strain growth, BacTiter-Glo luminescence, 24 h;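 active means inhibition of 40% or more at the single tested concentration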;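 further: wild-type TIM10 isogenic control strain grown at permissive 25 °C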
tim23-1 inh: inhibits growth of tim23-1 mutant yeast; 330,000 tested, 1.3% active; inhibition, % at 20 µM; S. cerevisiae tim23-1 growth, BacTiter-Glo luminescence, 24 h; AID 463212;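 active means growth inhibition of the mutant yeast at or above 50%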;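 further: temperature-sensitive mutant grown at 25 °C; plate controls were DMSO-treated mutant yeast for no effect and medium wells lacking yeast for full effect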
NLRP3 yeast inh: blocks the NALP3 inflammasome reconstituted in yeast. AID 2825. inhibition, % at 10 µM. Yeast reconstituted NLRP3/ASC/caspase-1, beta-gal luminescence, 24 h. 330,000 tested, 0.39% active;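 active means inhibition of 50% or more; inactive means inhibition below 50%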;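 further: plate controls were induced DMSO wells for no effect and uninduced yeast grown without galactose for full effect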
tim10-1 inh: tim10-1 yeast growth inhibition | S. cerevisiae tim10-1 ts strain growth, BacTiter-Glo, 24 h | inhibition, % at 20 µM | 330,000 tested, 2.2% active | AID 463190;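 active means inhibition of at least 40%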;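 further: mutant grown at 25 °C; 0% = DMSO wells with yeast and 100% = wells holding no yeast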
PfHsp90 yeast 2: inhibits growth of yeast expressing Plasmodium falciparum Hsp90. S. cerevisiae expressing PfHsp90, BacTiter-Glo ATP, 48 h; yeast lacking PDR1 and PDR3 efflux regulators. inhibition, % at 9.4 µM. 310,000 tested, 0.32% active. AID 504621;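 active means every replicate shows inhibition above about 80%, whatever the replicate mean, limit read from the data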;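 further: 0% = DMSO neutral controls and 100% = 20 µM radicicol positive controls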
NALP1 yeast inh: NALP1 inhibition | S. cerevisiae NALP1/ASC/caspase-1 growth, X-gal OD620, 72 h | inhibition, % at 10 µM | 280,000 tested, 0.61% active; in the data active means inhibition mostly above about 24%, no sharp cut-off; inactive means mostly below about 32%
tim10-1 confirm: confirmation of tim10-1 mutant yeast growth inhibitors; shares compounds with tim10-1 inh; S. cerevisiae tim10-1 ts strain growth, BacTiter-Glo, 24 h; inhibition, % at 20 µM; 7,400 tested, 56% active;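 active means inhibition of yeast growth at or above a set limit in either of two repeat tests at 20 µM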;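 further: tim10-1 mutant grown at permissive 25 °C to find synthetic lethal compounds; 0% = DMSO yeast wells and 100% = medium wells without yeast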
tim10 confirm: TIM10 yeast growth inhibition, confirmed; inhibition, % at 10 µM; S. cerevisiae tim10 strain growth, BacTiter-Glo luminescence, 24 h; 4,600 tested, 63% active; AID 463215; shares compounds with TIM10 inh;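 active means inhibition of yeast growth at or above a set limit in either of two replicates at 10 µM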;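 further: this counterscreen used the strain with wild-type TIM10; 0% = yeast with DMSO and 100% = medium wells lacking yeast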
tim23-1 conf: tim23-1 yeast growth inhibition, confirmed | shares compounds with tim23-1 inh | S. cerevisiae tim23-1 growth, BacTiter-Glo luminescence, 24 h | inhibition, % at 20 µM | 4,400 tested, 83% active | AID 463218;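 active means inhibition above about 39% in either of two replicate wells at 20 µM, limit read from the data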;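 further: temperature-sensitive tim23-1 mutant grown at 25 °C; 0% = DMSO wells with yeast and 100% = medium wells without yeast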
An asterisk follows results filed as active; . = not tested or not shown.

SMILES	TIM10 inh	tim23-1 inh	NLRP3 yeast inh	tim10-1 inh	PfHsp90 yeast 2	NALP1 yeast inh	tim10-1 confirm	tim10 confirm	tim23-1 conf
CCOC(=O)C1CCN(C(=O)c2ccc(OCC(=O)Nc3cccc(C(F)(F)F)c3)cc2)CC1	54*	54*	2	56*	8	18	56*	53*	53*
Cc1cccc(/C=N/NC(=O)c2ccc3c(c2)OCCO3)c1O	65*	63*	39	50*	19	8	46*	68*	76*
FC(F)(F)c1cccc(-n2cc(-c3ccccc3)[nH]c2=S)c1	35	56*	27	48*	14	-38	35*	.	50*
CCOC(=O)CNc1c(-c2ccc(O)cc2)nc2ccc(Cl)cn12	24	42	12	19	-18	18	.	.	.
CCCCOC(=O)Nc1ccc(S(=O)(=O)Nc2onc(C)c2C)cc1	-15	-1	14	2	-17	-11	.	.	.
COc1ccc2c(c1)sc1nc(-c3ccccc3)cn12	-1	60*	36	40*	24	13	19	.	67*
N#C/C(=C\c1c[nH]c2ccccc12)c1nnc2n1CCCCC2	3	10	15	12	-1	40	.	.	.
Cc1noc(C)c1C(=O)N(CC(=O)Nc1ccc(Cl)c(C(F)(F)F)c1)Cc1ccco1	-7	0	10	-1	-6	.	.	.	.
Cc1cccc(NC(=O)c2nc[nH]c2C(=O)N2CCN(c3ccccc3)CC2)c1	4	22	-2	20	3	.	.	.	.
O=C(NC(=S)Nc1cccc(F)c1)c1cccc([N+](=O)[O-])c1	6	54*	28	49*	-8	13	3	.	52*
C=CCOn1c(=O)c(-c2cccs2)[n+]([O-])c2ccccc21	41*	61*	-15	53*	.	-4	21	33*	70*
Cc1cccc(COCC(CC(C)C)N2CCN(C(=O)c3ccc(C(F)(F)F)cc3)CCC2=O)c1 (centres undefined)	16	20	9	7	11	16	.	.	.
Nc1ncnc2c1ncn2C1OC(COP(=O)(O)O)C(O)C1O (centres undefined)	73*	81*	21	85*	97*	11	84*	60*	88*
CC(=O)Oc1ccc2c(=O)c(-c3nc4ccccc4s3)coc2c1	86*	65*	18	69*	.	28*	24	49*	72*
O=C(Cc1ccc(Br)cc1)c1ccc(O)cc1O	61*	63*	34	58*	15	-5	66*	57*	53*
N/C(=N\OC(=O)Nc1ccc(Cl)cc1)c1ncc(C(F)(F)F)cc1Cl	69*	75*	3	53*	-11	0	64*	80*	73*
O=C(CSc1nnc(-c2cccnc2)o1)Nc1cccc(F)c1	-4	17	28	3	14	.	.	.	.
COc1ccccc1OCC(=O)NC1CCSc2ccccc21 (centres undefined)	9	28	10	16	-7	.	.	.	.
Cc1cc(Cl)ccc1N=C1N=C(N)c2ccccc21	14	13	-12	11	-16	14	.	.	.
Nc1ncnc2c1ncn2[C@@H]1O[C@H](COS(=O)(=O)O)[C@@H](O)[C@H]1O	3	0	8	0	-17	.	.	.	.
Cc1cccc(C)c1NC(=S)NC(=O)CCc1ccccc1	47*	56*	19	51*	15	4	35*	36*	42*
COc1ccc(Cl)cc1NC(=O)C1CC(c2c(F)cccc2Cl)=NO1 (centres undefined)	65*	65*	20	80*	5	10	76*	72*	85*
CC1CCN(S(=O)(=O)c2ccc(Cl)cc2)CC1	42*	55*	16	40*	-2	13	36*	16	40*
COc1ccc(-c2oc3cccnc3c2C#CC2(O)CCCCC2)cc1	41*	58*	-13	48*	.	-11	11	26	48*
O=C(NCCCNC(=O)c1ccc(-c2cc(Cl)ccc2Cl)o1)c1cnccn1	6	22	3	23	10	5	.	.	.
SMILES	TIM10 inh	tim23-1 inh	NLRP3 yeast inh	tim10-1 inh	PfHsp90 yeast 2	NALP1 yeast inh	tim10-1 confirm	tim10 confirm	tim23-1 conf
CN(Cc1ccccc1)C(=O)c1ccco1	-19	-4	-12	5	.	-6	.	.	.
CCOC(=O)C1=C(COC(=O)CCOc2cc(C)ccc2C)NC(=O)NC1C (centres undefined)	1	4	6	-3	14	.	.	.	.
Cc1ccc(CSc2nc3ccccc3cc2C=O)cc1	25	69*	13	48*	-31	13	47*	.	57*
COc1ccc(/C(N)=N/OC(=O)c2cccc([N+](=O)[O-])c2C)cc1	83*	72*	12	65*	-18	19	53*	78*	60*
C=C1C(=O)C23C(O)C1CCC2C12CCCC(C)(COC(C)=O)C1C(O)C3(O)OC2 (centres undefined)	.	.	.	.	-2	.	.	.	.
OC(CNCCc1ccccc1)COc1ccc(OCC(O)CNCCc2ccccc2)cc1 (centres undefined)	-9	-11	39	-20	13	7	.	.	.
NC(=O)C1CCN(C(=O)c2ccc(OCC(=O)Nc3cccc(C(F)(F)F)c3)cc2)CC1	15	7	6	12	.	.	.	.	.
CCC(=O)NC(c1ccc(Cl)cc1Cl)c1ccc2cccnc2c1O (centres undefined)	6	61*	10	48*	111*	9	25	.	52*
O=C(/C(=C/c1ccccc1)n1cncn1)c1ccc(Cl)cc1Cl	82*	92*	32	80*	8	43*	82*	-4	91*
O=C1/C(=C\c2ccccn2)SC(=S)N1Nc1ncc(C(F)(F)F)cc1Cl	59*	64*	12	64*	-5	3	57*	47*	33
COc1ccc(Br)cc1C(=O)NC(=S)Nc1ccc(CN2CCOCC2)cc1	35	51*	5	55*	-2	16	19	.	57*
O=C(/C=C\c1cccs1)c1c(O)ccc2ccc(=O)oc12	75*	78*	47	75*	-25	33	81*	75*	69*
COCCOC(=O)/C(=C/c1ccc(OC(=O)c2ccccc2)cc1)C(C)=O	80*	90*	25	73*	108*	61*	65*	3	88*
